Laboratory results from PubChem BioAssay.
Activity calls are given as the source filed them.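 Rule for the calls, unless noted: active = visual image review flags a hit and inhibition of aggregation exceeds 20%; inconclusive = visual hit but inhibition at or below 20%; inactive = no hit on visual image review.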 Where a SMILES comes first, the peptide text is derived from it. The star is where a group is joined. Boc = CC(C)(C)OC(=O)*

Assays:
[1] = inhibitors of TNFa-induced NFkB p65 translocation, primary screen, imaging, HUVEC, MLSMR starter and 10KST1 sets (AID 438;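 active = inhibition above 20% together with a positive visual image hit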;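 note: compound added about 3h40 before a 20 min TNFalpha stimulation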;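 for inhibition: signal is the nuclear over cytoplasmic p65 intensity ratio per well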); conditions: HUVEC TNFa-induced p65 nuclear translocation; cell count: measured here: nuclei count (cytotoxicity indicator), at 2.08 µM; inhibition: at 2 µM, stronger effect = higher value, 0% TNFa-plus-vehicle, 100% no-TNFa wells
[2] = reduction of polyQ htt aggregates in cells – imaging, exon1htt(103Q)mCFP cells, high-content imaging, primary screen (AID 483); conditions: exon1htt(103Q)mCFP cell line, aggregate imaging, at 2 µM; inhibition of aggregation: stronger effect = higher value; nuclei count: measured here: cell count, toxicity;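 note: compound exposure lasted 3 days before fixation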;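 for nuclei count: percent of the per-plate median nuclei count of sample wells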
[3] = endothelial E-selectin expression blockers – imaging, HUVEC, immunofluorescence, MLSMR starter and 10KST1 sets, primary screen (AID 487;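 active = visually confirmed hit in the image check and inhibition above 20%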;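 for inhibition: signal is fraction of cell area covered by stained E-selectin grains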;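 for nuclei count: 100% = median nuclei count of all wells on the same plate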); conditions: HUVEC TNFalpha-induced E-selectin immunofluorescence imaging, at 2 µM; inhibition: stronger effect = higher value; nuclei count: measured here: cell number, toxicity
[4] = molecular target: Voltage-gated potassium channel subunit beta-2 (Rattus norvegicus) (UniProt P62483); test: inhibitors of rat Kvbeta2 reductase activity – biochemical, NADPH fluorescence, primary screen (AID 622;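 active = fluorescence slope higher than the sample average by over 3 SD, cut at about -0.22 in these data, passing the limit was not always enough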;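 note: slope of raw intensity against log time taken from 70 to 1610 s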); conditions: recombinant KvBeta, 4-cyanobenzaldehyde reduction, at 10 µM, stronger effect = higher value
[5] = molecular target: Voltage-gated potassium channel subunit beta-2 (Rattus norvegicus) (UniProt P62483); test: enhancers of rat Kvbeta2 NADPH turnover – biochemical, NADPH fluorescence, primary screen (AID 623;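 active = NADPH fluorescence slope more negative than the mean of all samples by about 3 SD, 99.7% confidence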;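 note: fluorescence intensity change per second fitted from 20 to 320 s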); conditions: Recombinant KvBeta, NADPH fluorescence decrease slope, 10 min; at 10 µM; stronger effect = lower value
[6] = molecular target: Alpha-2C adrenergic receptor (Homo sapiens) (UniProt P18825); test: compounds altering alpha2C-coupled GIRK flux – cell-based, HEK293 alpha2C/GIRK1/2, thallium flux, primary screen (AID 624;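 active = fluorescence slope after compound addition differing from the mean of all screened samples at 99.7% confidence, in either direction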;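 note: slope of fluorescence ratio to pre-addition baseline per second over 15 to 24 s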); conditions: thallium flux BTC fluorescence, at 10 µM, actives lie on both sides
[7] = blockers of RIG-like receptor reporter activation – cell-based, Sendai virus stimulus, luciferase, 10K MLSCN set, TLR/RLR signaling modifier project, primary screen (AID 602276;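 active = inhibition at or above 50% at 10 µM; inactive = inhibition below 50%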;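 note: firefly luciferase from ISG56 promoter only with Renilla not read in this screen; 0% = Sendai virus plus DMSO and 100% = medium plus DMSO without virus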); conditions: HEK293 RL24 IRF3 luciferase reporter, at 10 µM, stronger effect = higher value
[8] = TLR3 IRF3 reporter activation blockers – cell-based, poly I:C stimulus, luciferase, 10K MLSCN set, primary screen (AID 602277;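 active = inhibition of the reporter signal at or above 50%; inactive = inhibition below 50%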); conditions: HEK293-TLR3 RL24 IRF3 luciferase reporter, at 10 µM, stronger effect = higher value

Alpha-2C adrenergic receptor (Homo sapiens), sequence (P18825 whole entry, looked up): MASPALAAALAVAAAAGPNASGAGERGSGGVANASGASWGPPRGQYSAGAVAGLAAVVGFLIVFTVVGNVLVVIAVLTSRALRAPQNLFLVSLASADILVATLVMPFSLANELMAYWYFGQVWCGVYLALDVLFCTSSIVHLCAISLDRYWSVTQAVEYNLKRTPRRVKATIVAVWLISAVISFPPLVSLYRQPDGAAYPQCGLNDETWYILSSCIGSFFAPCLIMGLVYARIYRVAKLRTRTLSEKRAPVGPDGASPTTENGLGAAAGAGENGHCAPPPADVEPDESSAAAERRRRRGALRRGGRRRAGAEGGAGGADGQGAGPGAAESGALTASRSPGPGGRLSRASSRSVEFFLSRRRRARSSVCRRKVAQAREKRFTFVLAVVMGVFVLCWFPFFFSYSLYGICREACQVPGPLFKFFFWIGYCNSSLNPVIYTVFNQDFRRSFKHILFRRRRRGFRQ
Voltage-gated potassium channel subunit beta-2 (Rattus norvegicus), sequence (P62483 whole entry, looked up): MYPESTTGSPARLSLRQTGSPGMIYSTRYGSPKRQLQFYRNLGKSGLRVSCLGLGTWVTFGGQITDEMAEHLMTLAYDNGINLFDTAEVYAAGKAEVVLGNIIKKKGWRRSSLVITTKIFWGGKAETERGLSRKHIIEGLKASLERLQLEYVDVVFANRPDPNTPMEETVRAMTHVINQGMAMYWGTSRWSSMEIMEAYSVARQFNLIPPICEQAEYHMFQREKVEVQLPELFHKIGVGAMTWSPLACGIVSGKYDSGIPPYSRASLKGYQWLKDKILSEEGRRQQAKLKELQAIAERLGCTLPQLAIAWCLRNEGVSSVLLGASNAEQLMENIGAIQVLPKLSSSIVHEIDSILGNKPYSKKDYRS

| Compound | cell count [1] | inhibition [1] | inhibition of aggregation [2] | nuclei count [2] | inhibition [3] | nuclei count [3] | fluorescence slope [4] | NADPH fluorescence slope [5] | slope [6] | inhibition [7] | inhibition [8] |
| --- | --- | --- | --- | --- | --- | --- | --- | --- | --- | --- | --- |
| CC(=O)OCC1OC(c2ccccc2)C(OC(C)=O)C(OC(C)=O)C1OC(C)=O (stereo not given) | 274 | -5% (inactive) | 15.4% (inactive) | 59.7% | -26.4% (inactive) | 106% | -0.351 (inactive) | -2.1e-05 (inactive) | 0.00646 (inactive) | 6.22% (inactive) | 34.3% (inactive) |
| COCCn1c(SCC(=O)N2CCc3ccccc32)nc2c(c1=O)SC(C)C2 (stereo not given) | 499 | -4.4% (inactive) | 13% (inactive) | 87.2% | -0.4% (inactive) | 109% | -0.45 (inactive) | -1.4e-05 (inactive) | 0.00569 (inactive) | 1.65% (inactive) | 22.3% (inactive) |
| CCN(CC)CCCNC(=O)c1nn(-c2ccc(OC)cc2OC)c(=O)c2ccccc12 | 352 | 5.3% (inactive) | -6.3% (inactive) | 106% | -101% (inactive) | 127% | -0.597 (inactive) | -3.1e-05 (inactive) | 0.00476 (inactive) | -10.6% (inactive) | 7.12% (inactive) |
| COc1ccc(Cl)cc1NC(=O)CCN1CCN(c2ccccc2C)CC1 | 285 | 21.9% (inactive) | -3.9% (inactive) | 101% | -35.4% (inactive) | 112% | -0.308 (inactive) | -6.5e-05 (inactive) | 0.00554 (inactive) | 10% (inactive) | 5.86% (inactive) |
| CCOC(=O)C(C)(C)Sc1nc2c(cnn2-c2ccc(C)cc2)c(=O)[nH]1 | 387 | -1.6% (inactive) | -13.4% (inactive) | 106% | -44.8% (inactive) | 106% | -0.626 (inactive) | -2.5e-05 (inactive) | 0.00578 (inactive) | 9.78% (inactive) | 34% (inactive) |
| CS(=O)(=O)N1CCN(c2ccccc2NC(=O)c2ccc(-c3ccc(Cl)cc3Cl)o2)CC1 | 194 | -3.5% (inactive) | 32.9% (active) | 72.7% | 24.8% (inactive) | 54.7% | -0.357 (inactive) | 2.6e-05 (inactive) | 0.00896 (inactive) | 12% (inactive) | 23.2% (inactive) |
| CC(=O)N(C)C1(c2nnnn2CCOC(=O)Nc2cccc3ccccc23)CCCC1 | 600 | -8.2% (inactive) | 31.6% (inactive) | 98.9% | -99.1% (inactive) | 105% | -0.61 (inactive) | -5.7e-05 (inactive) | 0.00458 (inactive) | 13% (inactive) | 21.8% (inactive) |
| CCOC(=O)c1sc(=NC(=O)c2ccc(OC)c(OC)c2)n(C)c1C | 642 | 10.1% (inactive) | 3.7% (inactive) | 93.8% | 47.2% (inactive) | 75.6% | -0.583 (inactive) | -2.7e-05 (inactive) | 0.00657 (inactive) | -16.4% (inactive) | -82.7% (inactive) |
| O=C(O)C1CCCN(S(=O)(=O)c2ccc(Cl)s2)C1 (stereo not given) | 609 | -7.1% (inactive) | 13.3% (inactive) | 88.8% | -43.3% (inactive) | 116% | -0.558 (inactive) | -2.9e-05 (inactive) | 0.00655 (inactive) | 10.1% (inactive) | 33.8% (inactive) |
| CSCCC(NC(=O)OC(C)(C)C)C(=O)NC(CC(C)C)C(N)=O (stereo not drawn) (Boc-Met-Leu-NH2; configuration not given here) | 396 | -2.1% (inactive) | -0.6% (inactive) | 114% | 7.9% (inactive) | 101% | -0.577 (inactive) | 3.1e-05 (inactive) | 0.00653 (inactive) | 5.67% (inactive) | 22% (inactive) |
| O=C(CCNS(=O)(=O)c1cccc2nsnc12)NCc1cccs1 | 623 | -21% (inactive) | -17.4% (inactive) | 101% | -34.5% (inactive) | 118% | -0.508 (inactive) | -0.000109 (inactive) | 0.00523 (inactive) | 17.1% (inactive) | 19% (inactive) |
| CCCOc1cccc(C(=O)N(Cc2ccco2)C2CCS(=O)(=O)C2)c1 (stereo not given) | 378 | 1.7% (inactive) | -7.9% (inactive) | 100% | -94.2% (inactive) | 112% | -0.442 (inactive) | -3.3e-05 (inactive) | 0.00536 (inactive) | 2.23% (inactive) | -2.97% (inactive) |
| CN(C)c1ccc(CNn2cnnc2)cc1 | 499 | 4.4% (inactive) | 3.2% (inactive) | 68.8% | -50.6% (inactive) | 102% | -0.369 (inactive) | 1.6e-05 (inactive) | 0.00382 (inactive) | 5.14% (inactive) | 16.1% (inactive) |
| CCC(=O)N1CCN=C1SCc1ccc(Cl)cc1 | 233 | -4.9% (inactive) | -22.3% (inactive) | 111% | 7.9% (inactive) | 106% | -0.559 (inactive) | 5.6e-05 (inactive) | 0.00598 (inactive) | 21.3% (inactive) | 43.1% (inactive) |
| COc1ccc(S(=O)(=O)N2CCN(c3ccc(C)cc3C)CC2)cc1OC | 772 | -0.6% (inactive) | -17.1% (inactive) | 114% | -19.1% (inactive) | 123% | -0.544 (inactive) | -3.9e-05 (inactive) | 0.0076 (inactive) | 4.37% (inactive) | 13.8% (inactive) |
| COCCn1c(SCC(=O)Nc2sc(C)c(C)c2C#N)nnc1C(C)C | 593 | -11.7% (inactive) | 25.9% (inactive) | 73% | 18.9% (inactive) | 78.2% | -0.491 (inactive) | -7.2e-05 (inactive) | 0.00431 (inactive) | 11.9% (inactive) | 5.56% (inactive) |
| COc1ccc(C(=O)Nc2ccccc2C(=O)NCCN2CCOCC2)cc1 | 462 | -2.2% (inactive) | -3.2% (inactive) | 98.2% | -23.5% (inactive) | 103% | -0.429 (inactive) | -1.1e-05 (inactive) | 0.00486 (inactive) | -23.4% (inactive) | -25.1% (inactive) |
| COc1ccc(OC)c(-c2nc3c(C)n[nH]c(=O)c3[nH]2)c1 | 536 | 10.3% (inactive) | 13% (inactive) | 18.1% | 9.1% (inactive) | 118% | -0.423 (inactive) | -6.2e-05 (inactive) | 0.00496 (inactive) | 8.37% (inactive) | 20.2% (inactive) |
| CCN(CC)CC(C)CNC(=O)CC(C(=O)N1CCc2ccccc21)n1ccnc1 (stereo not given) | 604 | -10% (inactive) | 10.7% (inactive) | 98.5% | -125% (inactive) | 110% | -0.464 (inactive) | 6.1e-05 (inactive) | 0.00462 (inactive) | 3.93% (inactive) | 11% (inactive) |
| CC1C=CC(C)C(C(=O)O)C1C(=O)O (stereo not given) | 543 | -4.4% (inactive) | 13% (inactive) | 46.5% | -15.8% (inactive) | 96% | -0.476 (inactive) | -5.7e-05 (inactive) | 0.00278 (inactive) | 7.99% (inactive) | 41.3% (inactive) |
| CCOCCCNC(=O)CN1CCN(Cc2ccccc2C)C1=O | 600 | -4.4% (inactive) | -25.9% (inactive) | 108% | -42% (inactive) | 117% | -0.574 (inactive) | -5.1e-05 (inactive) | 0.00699 (inactive) | -1.33% (inactive) | 19.7% (inactive) |
| Cc1cccc(OCCCC(=O)O)c1 | 438 | 1.4% (inactive) | -12.7% (inactive) | 101% | -57.9% (inactive) | 116% | -0.584 (inactive) | -3.6e-05 (inactive) | 0.00464 (inactive) | -5.29% (inactive) | 8.09% (inactive) |
| CCCCn1c(CNC(=O)CCC)nc2ccccc21 | 635 | 3.9% (inactive) | -10.7% (inactive) | 124% | -30.1% (inactive) | 116% | -0.565 (inactive) | -4.3e-05 (inactive) | 0.00641 (inactive) | 5.22% (inactive) | 31.7% (inactive) |
| COc1ccc(C(C)N2CC34C=CC(O3)C(C(=O)OCC(C)C)C4C2=O)cc1 (stereo not given) | 589 | 9.1% (inactive) | 3.8% (inactive) | 75.7% | 8.2% (inactive) | 93.5% | -0.541 (inactive) | -4.3e-05 (inactive) | 0.00626 (inactive) | 13.5% (inactive) | 23.7% (inactive) |
| COc1ccccc1NC(=O)C1=C(C)Nc2nc(CCCO)nn2C1c1cccnc1 (stereo not given) | 318 | 1.6% (inactive) | 10.7% (inactive) | 102% | -30.7% (inactive) | 114% | -0.631 (inactive) | -3.9e-05 (inactive) | 0.00626 (inactive) | 6.83% (inactive) | 5.25% (inactive) |
